Data as given in PubChem BioAssay (EPA / NIEHS).
Calls of active or inactive are those of the source. The calls were made as follows: active = hit-call score of the fitted dose curve at least 0.9, where 1 is the maximum; inactive = score below 0.9.

Assays:
[1] = read-out: Macrophage colony-stimulating factor (MCSF), CSF1 (gene 1435); experiment: BSK_CASM3C_MCSF: BioMAP Diversity Plus: CASM3C Assay for Macrophage colony-stimulating factor (MCSF) Biomarker Activity (AID 2283044); details: primary human coronary artery smooth muscle cells; actives raise or lower the signal;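 also: M-CSF protein amount quantified by ELISA after 24 h exposure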
[2] = read-out: Low-density lipoprotein receptor (LDLR), LDLR (gene 3949); experiment: BSK_CASM3C_LDLR: BioMAP Diversity Plus: CASM3C Assay for Low-density lipoprotein receptor (LDLR) Biomarker Activity (AID 2283045); details: primary human coronary artery smooth muscle cells; actives raise or lower the signal;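 also: LDLR protein level on the cell surface quantified by ELISA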
[3] = read-out: Monocyte Chemoattractant Protein-1 (MCP1), CCL2 (gene 6347); experiment: BSK_CASM3C_MCP1: BioMAP Diversity Plus: CASM3C Assay for Monocyte Chemoattractant Protein-1 (MCP1) Biomarker Activity (AID 2283046); details: primary human coronary artery smooth muscle cells; actives raise or lower the signal;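 also: MCP-1 level quantified by ELISA 24 h after dosing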
[4] = BSK_CASM3C_Proliferation: Cell Proliferation Assessment in the BioMAP Diversity Plus: CASM3C Assay (AID 2283047); details: primary human coronary artery smooth muscle cells;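 also: sulforhodamine B total protein stain as relative cell number at 560 nm; sub-confluent cells exposed 48 h before staining; fitted both ways against DMSO so gain or loss of cell number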
[5] = read-out: Monokine induced gamma interferon (MIG), CXCL9 (gene 4283); experiment: BSK_CASM3C_MIG: BioMAP Diversity Plus: CASM3C Assay for Monokine induced gamma interferon (MIG) Biomarker Activity (AID 2283048); details: primary human coronary artery smooth muscle cells; actives raise or lower the signal;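 also: MIG protein level measured by ELISA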
[6] = read-out: serum amyloid A (SAA), SAA1 (gene 6288); experiment: BSK_CASM3C_SAA: BioMAP Diversity Plus: CASM3C Assay for serum amyloid A (SAA) Biomarker Activity (AID 2283049); details: primary human coronary artery smooth muscle cells; actives raise or lower the signal;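 also: SAA protein level quantified by ELISA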
[7] = BSK_CASM3C_SRB: Viability Assessment in the BioMAP Diversity Plus: CASM3C Assay (AID 2283050); details: primary human coronary artery smooth muscle cells;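 also: cells exposed to compound for 24 h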
[8] = read-out: Thrombomodulin, THBD (gene 7056); experiment: BSK_CASM3C_Thrombomodulin: BioMAP Diversity Plus: CASM3C Assay for Thrombomodulin Biomarker Activity (AID 2283051); details: primary human coronary artery smooth muscle cells; actives raise or lower the signal;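 also: thrombomodulin protein level measured by ELISA 24 h after dosing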
[9] = read-out: Tissue Factor, F3 (gene 2152); experiment: BSK_CASM3C_TissueFactor: BioMAP Diversity Plus: CASM3C Assay for Tissue Factor Biomarker Activity (AID 2283052); details: primary human coronary artery smooth muscle cells; actives raise or lower the signal;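 also: cell surface tissue factor protein level read by ELISA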
[10] = read-out: Urokinase-type plasminogen activator receptor (uPAR), PLAUR (gene 5329); experiment: BSK_CASM3C_uPAR: BioMAP Diversity Plus: CASM3C Assay for Urokinase-type plasminogen activator receptor (uPAR) Biomarker Activity (AID 2283054); details: primary human coronary artery smooth muscle cells; actives raise or lower the signal;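 also: cell-surface uPAR protein level quantified by ELISA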
[11] = read-out: Vascular cell adhesion molecule 1 (VCAM1), VCAM1 (gene 7412); experiment: BSK_CASM3C_VCAM1: BioMAP Diversity Plus: CASM3C Assay for Vascular cell adhesion molecule 1 (VCAM1) Biomarker Activity (AID 2283055); details: primary human coronary artery smooth muscle cells; actives raise or lower the signal;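 also: VCAM-1 protein level quantified by ELISA on the cells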
[12] = read-out: Collagen III, COL3A1 (gene 1281); experiment: BSK_hDFCGF_CollagenIII: BioMAP Diversity Plus: hDFCGF Assay for Collagen III Biomarker Activity (AID 2283056); details: primary human foreskin fibroblasts; actives raise or lower the signal
How it was run: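 hDFCGF primary human dermal fibroblasts; 24 h chemical exposure; collagen III by ELISA; bidirectional curve fit vs DMSO baseline (gain or loss of signal).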

[13] = read-out: Epidermal growth factor receptor (EGFR), EGFR (gene 1956); experiment: BSK_hDFCGF_EGFR: BioMAP Diversity Plus: hDFCGF Assay for Epidermal growth factor receptor (EGFR) Biomarker Activity (AID 2283057); details: primary human foreskin fibroblasts; actives raise or lower the signal
How it was run: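 Cell-based multiplexed assay in primary human foreskin fibroblasts. EGFR is read by ELISA 24 h after treatment and compared with DMSO controls.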

[14] = read-out: Interleukin-8 (IL8), CXCL8 (gene 3576); experiment: BSK_hDFCGF_IL8: BioMAP Diversity Plus: hDFCGF Assay for Interleukin-8 (IL8) Biomarker Activity (AID 2283058); details: primary human foreskin fibroblasts; actives raise or lower the signal
How it was run: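 ELISA read-out of IL-8 from primary human foreskin fibroblast cultures taken 24 h after dosing; values are bidirectional fits relative to DMSO vehicle.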

[15] = BSK_hDFCGF_Proliferation: Cell Proliferation Assessment in the BioMAP Diversity Plus: hDFCGF Assay (AID 2283059); details: primary human foreskin fibroblasts;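 also: curves fitted for both rise and fall of signal versus DMSO baseline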
How it was run: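 Sub-confluent human foreskin fibroblast cultures receive test chemical […]. Relative cell number is quantified by sulforhodamine B staining (0.1%, after 10% TCA fixation) at 560 nm, with bidirectional fitting referenced to DMSO.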

[16] = BSK_hDFCGF_SRB: Viability Assessment in the BioMAP Diversity Plus: hDFCGF Assay (AID 2283061); details: primary human foreskin fibroblasts;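 also: cells exposed to compound for 24 h before the read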
How it was run: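 Primary human foreskin fibroblasts; 24 h post-dose; fixed 10% TCA, stained 0.1% SRB, A560 read; total protein as overt cytotoxicity measure; curves fit bidirectionally vs DMSO control.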

[17] = read-out: TIMP metallopeptidase inhibitor 1 (TIMP1), TIMP1 (gene 7076); experiment: BSK_hDFCGF_TIMP1: BioMAP Diversity Plus: hDFCGF Assay for TIMP metallopeptidase inhibitor 1 (TIMP1) Biomarker Activity (AID 2283062); details: primary human foreskin fibroblasts; actives raise or lower the signal
How it was run: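 ELISA readout of TIMP-1 from human dermal foreskin fibroblast cultures 24 h post-dosing. Curves were fitted in both directions against DMSO baseline, with SRB total-protein staining in parallel cultures as a cytotoxicity check.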

[18] = read-out: Monokine induced gamma interferon (MIG), CXCL9 (gene 4283); experiment: BSK_hDFCGF_MIG: BioMAP Diversity Plus: hDFCGF Assay for Monokine induced gamma interferon (MIG) Biomarker Activity (AID 2283063); details: primary human foreskin fibroblasts; actives raise or lower the signal
How it was run: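 Fibroblasts (human foreskin, primary) dosed, 24 h, MIG by ELISA; fit bidirectional vs DMSO.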

[19] = read-out: Interferon-gamma inducible Protein 10 (IP10), CXCL10 (gene 3627); experiment: BSK_hDFCGF_IP10: BioMAP Diversity Plus: hDFCGF Assay for Interferon-gamma inducible Protein 10 (IP10) Biomarker Activity (AID 2283053); details: primary human foreskin fibroblasts; actives raise or lower the signal
How it was run: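 Chemical-treated human skin fibroblasts (primary) were sampled at 24 h for IP-10 by ELISA. Both increases and decreases relative to DMSO were scored.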

[20] = read-out: Macrophage colony-stimulating factor (MCSF), CSF1 (gene 1435); experiment: BSK_hDFCGF_MCSF: BioMAP Diversity Plus: hDFCGF Assay for Macrophage colony-stimulating factor (MCSF) Biomarker Activity (AID 2283060); details: primary human foreskin fibroblasts; actives raise or lower the signal
How it was run: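 ELISA read-out of M-CSF in human dermal foreskin fibroblast cultures, 24 h after chemical dosing; gain or loss of signal fitted bidirectionally relative to DMSO baseline.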

CC(C)(C)OOC(=O)c1ccccc1
outcome [1]: inactive
outcome [2]: inactive
outcome [3]: inactive
AC50 [4]: 8.08 µM (active)
outcome [5]: inactive
outcome [6]: inactive
outcome [7]: inactive
outcome [8]: inactive
outcome [9]: inactive
outcome [10]: inactive
outcome [11]: inactive
AC50 [12]: 35.1 µM (active)
outcome [13]: inactive
AC50 [14]: 34.3 µM (active)
AC50 [15]: 20 µM (active)
AC50 [16]: 30.9 µM (active)
AC50 [17]: 11.9 µM (active)
AC50 [18]: 35.1 µM (active)

CCOC(=O)[C@]1(c2ccccc2)Oc2ccccc2[C@@H]1N
outcome [1]: inactive
AC50 [2]: 23.4 µM (active)
outcome [3]: inactive
outcome [4]: inactive
outcome [5]: inactive
outcome [6]: inactive
outcome [7]: inactive
outcome [8]: inactive
outcome [9]: inactive
outcome [10]: inactive
outcome [11]: inactive
AC50 [12]: 31.9 µM (active)
outcome [13]: inactive
AC50 [14]: 32.2 µM (active)
AC50 [15]: 17.8 µM (active)
AC50 [16]: 26.9 µM (active)
AC50 [17]: 30.2 µM (active)

CCCCCCCCCCCCCN1CC(C)OC(C)C1 (configuration not stated)
outcome [1]: inactive
outcome [2]: inactive
outcome [3]: inactive
outcome [4]: inactive
outcome [5]: inactive
outcome [6]: inactive
outcome [7]: inactive
outcome [8]: inactive
outcome [9]: inactive
outcome [10]: inactive
outcome [11]: inactive
outcome [12]: inactive
outcome [13]: inactive
outcome [14]: inactive
AC50 [15]: 0.541 µM (active)
outcome [16]: inactive
outcome [17]: inactive
outcome [18]: inactive

COc1cc(C=O)cc2c1[C@H](COC(N)=O)[C@]1(OC(C)=O)ON2C[C@H]2[C@@H]1N2C(C)=O
AC50 [1]: 1.3 µM (active)
AC50 [2]: 3.91 µM (active)
AC50 [3]: 4.5 µM (active)
AC50 [4]: 0.485 µM (active)
AC50 [5]: 3.59 µM (active)
AC50 [6]: 4.54 µM (active)
AC50 [7]: 3.7 µM (active)
AC50 [8]: 0.224 µM (active)
AC50 [9]: 4.87 µM (active)
AC50 [10]: 2.21 µM (active)
AC50 [11]: 4.5 µM (active)
AC50 [12]: 0.788 µM (active)
AC50 [13]: 0.0312 µM (active)
AC50 [14]: 2.73 µM (active)
AC50 [15]: 0.0312 µM (active)
AC50 [16]: 2.45 µM (active)
AC50 [17]: 1.48 µM (active)
AC50 [18]: 1.25 µM (active)

Oc1ccc2ccc3cccc4ccc1c2c34
outcome [1]: inactive
AC50 [2]: 10.5 µM (active)
outcome [3]: inactive
outcome [5]: inactive
AC50 [6]: 30.4 µM (active)
AC50 [7]: 30.1 µM (active)
AC50 [8]: 16.3 µM (active)
outcome [9]: inactive
AC50 [19]: 10.3 µM (active)
AC50 [10]: 27 µM (active)
outcome [11]: inactive
AC50 [12]: 14.6 µM (active)
outcome [13]: inactive
outcome [14]: inactive
AC50 [15]: 3.17 µM (active)
AC50 [20]: 10.4 µM (active)
AC50 [16]: 20 µM (active)
outcome [17]: inactive
AC50 [18]: 7.57 µM (active)

CN(C)c1ccccc1
outcome [1]: inactive
outcome [2]: inactive
outcome [3]: inactive
outcome [4]: inactive
outcome [5]: inactive
outcome [6]: inactive
outcome [7]: inactive
outcome [8]: inactive
outcome [9]: inactive
outcome [10]: inactive
outcome [11]: inactive
outcome [12]: inactive
outcome [13]: inactive
outcome [14]: inactive
outcome [15]: inactive
outcome [16]: inactive
outcome [17]: inactive
outcome [18]: inactive

ClC1=C(Cl)C2(Cl)C3C(Cl)C=CC3C1(Cl)C2(Cl)Cl (configuration not stated)
AC50 [1]: 30 µM (active)
AC50 [2]: 31.8 µM (active)
AC50 [3]: 33.6 µM (active)
AC50 [4]: 32 µM (active)
AC50 [5]: 31.2 µM (active)
AC50 [6]: 30.2 µM (active)
AC50 [7]: 32 µM (active)
outcome [8]: inactive
AC50 [9]: 29.3 µM (active)
AC50 [10]: 31.8 µM (active)
AC50 [11]: 30.2 µM (active)
AC50 [12]: 6.97 µM (active)
outcome [13]: inactive
AC50 [14]: 11.4 µM (active)
AC50 [15]: 10.3 µM (active)
AC50 [20]: 9.47 µM (active)
AC50 [16]: 11.2 µM (active)
AC50 [17]: 9.82 µM (active)
AC50 [18]: 10.6 µM (active)
